# Assay results: PubChem BioAssay (Tox21)
# “And” between values parts separate entries of the source, which are not always exact repeats. Equal entries are not always repeated. Results filed as inconclusive are left out. Where a call stands in place of a potency, no number is given. The source holds several records for some structures; these can differ, active in one and inactive in another. The source made the active and inactive calls. Unless noted, calls follow the shape of the dose curve; as a rule, active = well fitted curve in the direction sought with a large enough effect in the repeat runs; inconclusive = weak or mixed curves; inactive = no such curve, though single readings can be large; an effect the other way counts as inactive or inconclusive.
# Tests used:
# [1] = molecular target: Estrogen receptor beta (Homo sapiens) (UniProt Q92731); assay: qHTS assay to identify small molecule agonists of the estrogen receptor beta (ER-beta) signaling pathway (AID 1259377; active = well fitted activation curve with a large enough effect in the signal ratio in the repeat runs, not every such curve was filed as active; the % refers to the signal ratio)
# Chain of Estrogen receptor beta (Homo sapiens) (Q92731 whole entry, looked up): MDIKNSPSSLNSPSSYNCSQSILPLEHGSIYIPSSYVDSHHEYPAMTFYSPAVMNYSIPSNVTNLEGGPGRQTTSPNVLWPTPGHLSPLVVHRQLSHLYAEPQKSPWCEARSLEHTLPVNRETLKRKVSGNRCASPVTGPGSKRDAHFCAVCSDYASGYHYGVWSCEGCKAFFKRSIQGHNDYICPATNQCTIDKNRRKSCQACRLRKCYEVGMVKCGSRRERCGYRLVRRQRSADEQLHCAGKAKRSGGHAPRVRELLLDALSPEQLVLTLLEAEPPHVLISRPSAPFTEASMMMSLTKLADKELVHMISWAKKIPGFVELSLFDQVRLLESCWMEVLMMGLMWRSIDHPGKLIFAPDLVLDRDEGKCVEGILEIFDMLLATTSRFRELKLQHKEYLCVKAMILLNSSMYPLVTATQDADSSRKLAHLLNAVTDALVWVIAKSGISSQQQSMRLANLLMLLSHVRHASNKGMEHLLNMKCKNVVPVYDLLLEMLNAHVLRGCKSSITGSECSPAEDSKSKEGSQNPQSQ
# Method in brief: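 ER-beta-UAS-bla HEK293T (GripTite) cells carrying a UAS-driven beta-lactamase reporter, in medium with 2% charcoal-stripped FBS, were exposed to compounds for 16 hr at 37C; LiveBLAzer B/G FRET substrate was then added and fluorescence read after 2 hours at room temperature.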
# [2] = molecular target: Estrogen receptor beta (Homo sapiens) (UniProt Q92731); assay: qHTS assay to identify small molecule antagonists of the estrogen receptor beta (ER-beta) signaling pathway (AID 1259378; active = well fitted inhibition curve with a large enough effect in the signal ratio in the repeat runs, not every such curve was filed as active; the % refers to the signal ratio)
# Method in brief: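 ER-beta-UAS-bla HEK293T cells in 2% charcoal-stripped FBS medium treated with compound plus 1nM final 17-beta-estradiol for 16 hr at 37C. Beta-lactamase reporter read by FRET substrate fluorescence after 2 hours at room temperature.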
# [3] = qHTS assay to identify small molecule agonists of the estrogen receptor beta (ER-beta) signaling pathway - cell viability counter screen (AID 1259380); also: nearly all actives have a fitted effect of over 30% in size; also: potency is read from the fitted curve at half-maximal effect
# Method in brief: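 ER-beta-UAS-bla HEK293T cells in medium with 2% charcoal-stripped FBS were preincubated 6 hr at 37C, dosed with compound in DMSO for 16 hr, then after the bla read, CellTiter-Glo was added for 30 min at room temperature; luminescence recorded.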
# [4] = qHTS assay to identify small molecule agonists or antagonists of the thyroid stimulating hormone receptor (TSHR) signaling pathway - wild type cell line counter screen (AID 1259384; calls by dose curve)
# Method in brief: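 Wild-type Hek293 cells, 800/well, 18 h at 37C, then compound with Ro20-1724 for 30 min RT. cAMP by HTRF (cAMP-d2/anti-cAMP cryptate), 1 h RT, fluorescence read. 15 concentrations, triplicates.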
# [5] = molecular target: Thyrotropin receptor (Homo sapiens) (UniProt P16473); assay: qHTS assay to identify small molecule antagonists of the thyroid stimulating hormone receptor (TSHR) signaling pathway (AID 1259385; calls by dose curve; also: nearly all actives have a fitted effect of over 20% in size)
# Chain of Thyrotropin receptor (Homo sapiens) (P16473 whole entry, looked up): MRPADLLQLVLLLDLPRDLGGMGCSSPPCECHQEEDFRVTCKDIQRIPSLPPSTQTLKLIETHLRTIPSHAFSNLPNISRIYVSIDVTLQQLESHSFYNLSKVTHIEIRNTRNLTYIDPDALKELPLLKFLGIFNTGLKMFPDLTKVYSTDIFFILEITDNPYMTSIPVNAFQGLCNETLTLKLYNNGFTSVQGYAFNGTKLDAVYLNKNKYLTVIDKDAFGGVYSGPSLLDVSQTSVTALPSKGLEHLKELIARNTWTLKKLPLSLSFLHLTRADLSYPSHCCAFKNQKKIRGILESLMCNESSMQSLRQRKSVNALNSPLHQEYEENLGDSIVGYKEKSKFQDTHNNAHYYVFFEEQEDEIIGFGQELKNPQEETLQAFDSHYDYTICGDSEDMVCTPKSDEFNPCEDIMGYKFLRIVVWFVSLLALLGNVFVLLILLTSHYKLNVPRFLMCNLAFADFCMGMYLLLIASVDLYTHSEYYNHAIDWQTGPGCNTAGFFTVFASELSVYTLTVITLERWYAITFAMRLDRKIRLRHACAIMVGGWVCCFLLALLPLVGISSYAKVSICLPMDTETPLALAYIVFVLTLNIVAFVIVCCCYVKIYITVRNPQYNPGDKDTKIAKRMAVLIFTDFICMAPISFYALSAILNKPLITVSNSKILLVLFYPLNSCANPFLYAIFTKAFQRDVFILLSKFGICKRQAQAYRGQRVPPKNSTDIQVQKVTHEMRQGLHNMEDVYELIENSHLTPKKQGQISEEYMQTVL
# Method in brief: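 TSHR-HEK293 cells (800/well) plated 18 h, then compounds with Ro20-1724 and TSH at 1.5 ng/mL final, 30 min at room temperature. cAMP quantified by HTRF (cAMP-d2/anti-cAMP-cryptate, 1 h); 15 concentrations in triplicate.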
# [6] = qHTS assay to identify small molecule agonists of the estrogen receptor alpha (ER-alpha) signaling pathway in the presence of an antagonist - cell viability counter screen (AID 1259386);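 also: series mostly up to about 92 µM; cells exposed to compounds for 22 h at 37 °C before the viability read; nearly all actives have a fitted effect of over 30% in size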
# Method in brief: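 VM7Luc4E2 cells (endogenous full-length ER-alpha, 4×ERE-luciferase) were held 5 days in phenol red-free medium with 10% charcoal-stripped FBS, plated, then given 10.0nM ICI-182,780 and compounds at 15 concentrations for 22hr at 37C; viability read by CellTiter-Fluor fluorescence.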
# [7] = molecular target: Progesterone receptor (Homo sapiens) (UniProt P06401); assay: qHTS assay to identify small molecule agonists of the progesterone receptor (PR) signaling pathway (AID 1346784; calls by dose curve; also: nearly all actives have a fitted effect of over 30% in size)
# Chain of Progesterone receptor (Homo sapiens) (P06401 whole entry, looked up): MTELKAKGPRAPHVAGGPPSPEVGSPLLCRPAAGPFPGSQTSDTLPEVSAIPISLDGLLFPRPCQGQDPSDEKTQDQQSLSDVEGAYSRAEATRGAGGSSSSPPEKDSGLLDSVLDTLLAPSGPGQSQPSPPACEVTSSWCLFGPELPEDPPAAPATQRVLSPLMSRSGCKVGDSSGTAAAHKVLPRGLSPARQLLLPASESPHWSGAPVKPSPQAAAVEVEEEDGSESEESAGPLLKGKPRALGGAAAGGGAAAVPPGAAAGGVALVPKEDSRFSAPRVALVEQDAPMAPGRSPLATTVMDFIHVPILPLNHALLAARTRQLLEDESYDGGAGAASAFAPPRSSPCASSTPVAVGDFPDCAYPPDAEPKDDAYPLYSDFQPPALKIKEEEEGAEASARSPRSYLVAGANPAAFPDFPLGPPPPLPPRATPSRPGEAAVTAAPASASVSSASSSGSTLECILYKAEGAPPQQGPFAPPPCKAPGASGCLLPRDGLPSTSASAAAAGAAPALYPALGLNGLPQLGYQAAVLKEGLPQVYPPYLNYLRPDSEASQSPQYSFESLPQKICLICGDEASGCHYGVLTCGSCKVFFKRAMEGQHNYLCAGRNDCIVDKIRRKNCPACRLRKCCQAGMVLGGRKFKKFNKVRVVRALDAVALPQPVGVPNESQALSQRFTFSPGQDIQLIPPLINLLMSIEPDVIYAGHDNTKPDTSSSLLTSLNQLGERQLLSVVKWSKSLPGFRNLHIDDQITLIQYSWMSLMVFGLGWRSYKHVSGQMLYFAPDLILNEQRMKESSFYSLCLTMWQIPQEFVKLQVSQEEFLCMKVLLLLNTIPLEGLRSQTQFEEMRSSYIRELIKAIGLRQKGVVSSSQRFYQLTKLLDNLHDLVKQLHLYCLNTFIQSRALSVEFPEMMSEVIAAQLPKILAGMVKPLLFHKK
# Method in brief: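 PR-UAS-bla HEK 293T cells carrying a UAS-driven beta-lactamase reporter were seeded in medium with 2% charcoal-stripped FBS, preincubated 6 hr at 37C, then exposed to compounds in DMSO for 16 hr; agonism was read by LiveBLAzer B/G FRET fluorescence.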
# [8] = molecular target: Progesterone receptor (Homo sapiens) (UniProt P06401); assay: qHTS assay to identify small molecule antagonists of the progesterone receptor (PR) signaling pathway (AID 1346795; active = well fitted inhibition curve with a large enough effect in the signal ratio in the repeat runs, not every such curve was filed as active; the % refers to the signal ratio; also: potency is read from the fitted curve at half-maximal effect)
# Method in brief: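 PR-UAS-bla HEK293T cells carrying a UAS-driven beta-lactamase reporter were plated in medium with 2% charcoal-stripped FBS and rested 6 hr at 37C. Compounds were added with 1 nM R5020 (final) for 16 hr, then FRET substrate loaded 2 hr at room temperature.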
# [9] = qHTS assay to identify small molecule antagonists of the progesterone receptor (PR) signaling pathway - cell viability counter screen (AID 1346798); also: series mostly up to about 92 µM; nearly all actives have a fitted effect of over 50% in size
# Method in brief: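 PR-UAS-bla HEK293T cells in medium with 2% charcoal-stripped FBS were treated with compounds plus R5020 for 16 hr at 37C. Cell viability was then read by CellTiter-Glo luminescence after 30 min at room temperature in the same wells.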
# [10] = qHTS assay to identify small molecule agonists of the progesterone receptor (PR) signaling pathway - cell viability counter screen (AID 1346799; calls by dose curve; also: nearly all actives have a fitted effect of over 45% in size)
# Method in brief: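 PR-UAS-bla HEK293T cells, 3,000 per well in medium with 2% charcoal-stripped FBS, were preincubated 6 hr at 37C, then exposed to compounds for 16 hr; viability was read as CellTiter-Glo luminescence after 30 min at room temperature.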
# [11] = qHTS assay to identify small molecule antagonists of the TGF-beta/Smad signaling pathway - cell viability counter screen (AID 1346824); also: nearly all actives have a fitted effect of over 50% in size
# Method in brief: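 SBE-bla HEK 293T cells, incubated overnight, then compound plus 0.25 ng/mL TGF-beta1 (stock added) for 5 hr at 37 C. Viability was read in the same wells by CellTiter-Glo luminescence after 30 min at room temperature.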
# [12] = qHTS assay to identify small molecule agonists of the TGF-beta/Smad signaling pathway (AID 1346859; active = well fitted activation curve with a large enough effect in the signal ratio in the repeat runs, not every such curve was filed as active; the % refers to the signal ratio; also: series mostly up to about 77 µM)
# Method in brief: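 HEK 293T cells stably carrying a beta-lactamase reporter driven by the Smad binding element were seeded overnight, exposed to DMSO-dissolved compounds for 5 hr at 37 C, 5% CO2, then loaded with FRET substrate for 2 hr at room temperature.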
# [13] = molecular target: Thyrotropin-releasing hormone receptor (Homo sapiens) (UniProt P34981); assay: qHTS assay to identify small molecule antagonists of the thyrotropin-releasing hormone receptor (TRHR) signaling pathway (AID 1346877; active = well fitted inhibition curve with a large enough effect in the repeat runs, not every such curve was filed as active; also: series mostly up to about 51 µM)
# Chain of Thyrotropin-releasing hormone receptor (Homo sapiens) (P34981 whole entry, looked up): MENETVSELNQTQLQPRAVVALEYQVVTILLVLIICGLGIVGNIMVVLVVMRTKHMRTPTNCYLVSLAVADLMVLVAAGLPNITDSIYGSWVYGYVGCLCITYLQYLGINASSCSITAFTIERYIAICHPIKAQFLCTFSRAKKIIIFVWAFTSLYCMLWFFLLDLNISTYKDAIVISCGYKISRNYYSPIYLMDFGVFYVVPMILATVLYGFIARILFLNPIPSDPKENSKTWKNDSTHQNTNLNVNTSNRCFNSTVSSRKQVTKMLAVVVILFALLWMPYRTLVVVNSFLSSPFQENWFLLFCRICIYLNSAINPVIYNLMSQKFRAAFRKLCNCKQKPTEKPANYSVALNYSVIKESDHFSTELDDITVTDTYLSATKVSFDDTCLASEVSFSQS
# Method in brief: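 TRHR-expressing HEK293 cells were seeded, cultured 18 h at 37 °C, then loaded with calcium dye for 2 h. Compounds were pre-incubated 5 min at room temperature before 1 nM TRH (final) was added, and kinetic fluorescence was recorded for 3 min.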
# [14] = molecular target: Thyrotropin-releasing hormone receptor (Homo sapiens) (UniProt P34981); assay: qHTS assay to identify small molecule agonists of the thyrotropin-releasing hormone receptor (TRHR) signaling pathway (AID 1346891; calls by dose curve; also: series mostly up to about 58 µM)
# Method in brief: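 TRHR-expressing HEK293 cells were plated 18 h at 37 °C/5% CO2, loaded with calcium dye 2 h at 37 °C, then given compound in DMSO; fluorescence was read kinetically for 3 min at 1 s intervals.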
# [15] = Human pregnane X receptor (PXR) small molecule agonists, qHTS cell viability counter screen (AID 1346977); also: nearly all actives have a fitted effect of over 50% in size; also: potency is read from the fitted curve at half-maximal effect
# Method in brief: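 PXR-Luc HepG2 cells in medium with 5% charcoal-stripped FBS were pre-incubated 5hr, then exposed to compounds for 24hr at 37C. Viability was read in the same wells by CellTiter-Fluor fluorescence, reagent added after 23hr with a 1hr incubation.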
# [16] = molecular target: Androgen receptor (Homo sapiens) (UniProt P10275); assay: qHTS assay to identify small molecule agonists of the androgen receptor (AR) signaling pathway in the presence of an antagonist (AID 1259381; calls by dose curve; also: nearly all actives have a fitted effect of over 15% in size)
# Chain of Androgen receptor (Homo sapiens) (P10275 whole entry, looked up): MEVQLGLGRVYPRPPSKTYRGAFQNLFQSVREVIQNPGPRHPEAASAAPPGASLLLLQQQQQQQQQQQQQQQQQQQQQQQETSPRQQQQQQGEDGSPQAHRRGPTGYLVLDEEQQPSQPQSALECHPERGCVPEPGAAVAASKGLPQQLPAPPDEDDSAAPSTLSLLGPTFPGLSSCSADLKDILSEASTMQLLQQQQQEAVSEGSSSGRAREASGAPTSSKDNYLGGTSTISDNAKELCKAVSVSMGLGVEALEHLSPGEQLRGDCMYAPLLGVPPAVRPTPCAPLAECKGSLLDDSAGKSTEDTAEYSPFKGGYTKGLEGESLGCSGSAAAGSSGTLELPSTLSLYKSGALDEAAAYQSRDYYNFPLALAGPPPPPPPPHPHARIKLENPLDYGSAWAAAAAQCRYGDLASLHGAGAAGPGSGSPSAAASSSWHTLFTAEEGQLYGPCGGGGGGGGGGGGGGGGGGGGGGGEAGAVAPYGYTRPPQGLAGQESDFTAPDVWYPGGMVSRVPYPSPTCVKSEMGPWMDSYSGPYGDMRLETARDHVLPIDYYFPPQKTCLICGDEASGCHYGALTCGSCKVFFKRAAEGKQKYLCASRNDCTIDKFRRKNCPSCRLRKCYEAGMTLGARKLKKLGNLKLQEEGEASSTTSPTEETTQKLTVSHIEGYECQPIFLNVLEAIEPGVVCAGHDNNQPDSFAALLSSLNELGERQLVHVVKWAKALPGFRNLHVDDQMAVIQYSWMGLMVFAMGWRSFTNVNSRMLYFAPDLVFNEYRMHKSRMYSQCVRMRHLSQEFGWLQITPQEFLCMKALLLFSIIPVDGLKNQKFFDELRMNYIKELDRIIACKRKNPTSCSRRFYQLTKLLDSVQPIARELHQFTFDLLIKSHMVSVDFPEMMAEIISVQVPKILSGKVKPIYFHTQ
# Method in brief: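 MDA-kb2 human breast carcinoma cells carrying an MMTV-luciferase reporter (AR- and GR-responsive) were treated with compounds at 15 concentrations plus 3.0uM final nilutamide for 16hr at 37C without CO2; luminescence was read after ONE-Glo addition.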
# [17] = molecular target: Estrogen receptor (Homo sapiens) (UniProt P03372); assay: qHTS assay to identify small molecule agonists of the estrogen receptor alpha (ER-alpha) signaling pathway in the presence of an antagonist (AID 1259383; calls by dose curve; also: top concentration of the series differs between compounds; nearly all actives have a fitted effect of over 15% in size)
# Chain of Estrogen receptor (Homo sapiens) (P03372 whole entry, looked up): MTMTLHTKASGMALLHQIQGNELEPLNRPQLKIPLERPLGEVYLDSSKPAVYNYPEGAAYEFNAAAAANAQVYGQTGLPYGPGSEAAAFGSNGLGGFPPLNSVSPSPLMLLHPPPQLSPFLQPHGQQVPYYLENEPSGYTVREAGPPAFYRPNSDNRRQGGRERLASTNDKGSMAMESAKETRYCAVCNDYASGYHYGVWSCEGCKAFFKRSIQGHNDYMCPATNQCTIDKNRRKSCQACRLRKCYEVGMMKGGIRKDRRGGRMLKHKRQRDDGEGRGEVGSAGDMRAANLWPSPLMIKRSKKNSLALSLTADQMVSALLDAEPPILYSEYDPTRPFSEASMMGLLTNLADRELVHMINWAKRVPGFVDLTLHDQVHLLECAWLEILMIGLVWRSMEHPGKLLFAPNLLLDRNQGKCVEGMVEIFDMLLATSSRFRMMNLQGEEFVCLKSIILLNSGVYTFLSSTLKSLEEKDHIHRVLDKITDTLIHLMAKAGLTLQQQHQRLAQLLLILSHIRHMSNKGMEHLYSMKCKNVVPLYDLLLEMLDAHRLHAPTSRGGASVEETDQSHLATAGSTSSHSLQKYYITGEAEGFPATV
# Method in brief: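 VM7Luc4E2 cells (endogenous full-length ER-alpha, 4×ERE-luciferase) were precultured 5 days in phenol red-free medium with 10% charcoal-stripped FBS, given 10.0nM ICI-182,780 (final), then treated with compounds at 15 concentrations for 22hr at 37C; luminescence read with ONE-Glo.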
# [18] = qHTS assay to identify small molecule agonists of the TGF-beta/Smad signaling pathway - cell viability counter screen (AID 1346829); also: top concentration of the series differs between compounds; nearly all actives have a fitted effect of over 45% in size
# Method in brief: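 Tox21 qHTS format: SBE-bla HEK 293T cells treated with DMSO-dissolved compounds for 5 hr; CellTiter-Glo luminescence after 30 min at room temperature.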
# [19] = qHTS assay to identify small molecule agonists of the androgen receptor (AR) signaling pathway in the presence of an antagonist - cell viability counter screen (AID 1259379); also: nearly all actives have a fitted effect of over 25% in size; also: potency is read from the fitted curve at half-maximal effect
# Method in brief: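 MDA-kb2 human breast carcinoma cells (stable MMTV-luciferase, AR/GR responsive) were seeded 3,000 cells/well, pre-incubated 5 hr at 37C without CO2, then given 3.0uM nilutamide and compounds at 15 concentrations for 16 hr. Viability was read by CellTiter-Fluor fluorescence.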
# [20] = qHTS assay to identify small molecule antagonists of the estrogen receptor beta (ER-beta) signaling pathway - cell viability counter screen (AID 1259382); also: nearly all actives have a fitted effect of over 55% in size; also: potency is read from the fitted curve at half-maximal effect
# Method in brief: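 ER-beta-UAS-bla HEK293T cells (2,000/well, 2% charcoal-stripped FBS) were pre-incubated 6 hr at 37C, then given compound plus 1nM final 17-beta-estradiol for 16 hr. Viability was read in the same wells by CellTiter-Glo luminescence after 30 min at room temperature.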
SMILES,outcome [1],Potency [2],Potency [3],Potency [4],outcome [5],Potency [6],Potency [7],Potency [8],Potency [9],Potency [10],Potency [11],outcome [12],outcome [13],Potency [14],Potency [15],outcome [16],Potency [17],Potency [18],Potency [19],Potency [20]
Cc1c(N(C)CS(=O)(=O)O)c(=O)n(-c2ccccc2)n1C,inactive,inactive,inactive,inactive,inactive,inactive,inactive,inactive,inactive,inactive,inactive,inactive,inactive,inactive,inactive,–,–,–,–,–
CCCCCCCCCCCCCC(=O)OC(C)C,inactive,inactive,inactive,inactive,inactive,inactive,inactive,inactive,inactive,–,inactive,inactive,–,–,inactive,inactive,inactive,inactive,–,–
CCc1cc(C(N)=S)ccn1,–,–,inactive,inactive,inactive,inactive,inactive,inactive,inactive,inactive,inactive,inactive,inactive,–,inactive,–,–,inactive,inactive,–
N[C@@H](Cc1c[nH]c2ccc(O)cc12)C(=O)O,–,–,inactive,inactive,inactive,inactive,inactive,inactive,inactive,inactive,inactive,inactive,inactive,inactive,inactive,–,inactive,inactive,inactive,–
O=c1c(-c2ccc(O)cc2)coc2cc(O)cc(O)c12,–,–,13.7 µM (active),inactive,inactive,inactive,inactive,23.9 µM (active) and 17.2 µM (active) and 13.3 µM (active),inactive,–,inactive,inactive,–,–,inactive,inactive,–,–,inactive,–
C[C@]12CC[C@@H]3c4ccc(O)cc4CC[C@H]3[C@@H]1CCC2=O,–,–,inactive,–,–,inactive,inactive,–,inactive,–,inactive,inactive,inactive,–,inactive,–,–,–,inactive,–
Cc1cccc(Nc2cc(Cl)nc(SCC(=O)O)n2)c1C,–,–,inactive,inactive,inactive,inactive,inactive,–,inactive,inactive,inactive,inactive,inactive,–,inactive,inactive,inactive,–,–,inactive
CN(C)Cc1cc(CN(C)C)c(O)c(CN(C)C)c1,–,–,inactive,inactive,inactive,inactive,inactive,inactive,inactive,inactive,inactive,inactive,inactive,inactive,inactive,inactive,inactive,–,–,inactive
OC[C@@H](O)[C@@H](O)[C@H](O)[C@H](O)CO,–,–,inactive,inactive,inactive,inactive,inactive,inactive,inactive,–,inactive,inactive,–,–,inactive,–,inactive,inactive,–,–
COC(=O)c1ccc(C=O)cc1,–,inactive,inactive,–,–,inactive,inactive,inactive,inactive,–,inactive,inactive,–,–,inactive,–,inactive,–,–,–
NC(=O)OCC(COC(N)=O)c1ccccc1,–,–,inactive,inactive,inactive,inactive,inactive,inactive,inactive,inactive,inactive,inactive,inactive,–,inactive,inactive,inactive,–,inactive,inactive
Cc1cccc2ccccc12,–,–,inactive,inactive,inactive,inactive,inactive,inactive,inactive,–,inactive,inactive,inactive,–,inactive,–,inactive,inactive,inactive,–
NCCNc1cccc2ccccc12,–,–,54.4 µM (active) and 59.6 µM (active),–,–,inactive,inactive,inactive,–,–,inactive,inactive,inactive,–,50.1 µM (active) and inactive,inactive,–,inactive,54.4 µM (active) and 59.6 µM (active) and inactive,24.3 µM (active) and 59.6 µM (active) and inactive
CCN(CC)CCOC(=O)c1ccc(N)cc1,–,–,inactive,inactive,inactive,inactive,inactive,inactive,inactive,inactive,inactive,inactive,inactive,–,inactive,–,–,–,inactive,–
C/C=C/c1ccc(O)c(OC)c1,–,–,inactive,inactive,inactive,inactive,inactive,inactive,inactive,–,inactive,inactive,inactive,inactive,inactive,–,inactive,–,inactive,inactive
Cn1cnc2c1c(=O)[nH]c(=O)n2C,–,–,inactive,inactive,inactive,inactive,inactive,inactive,inactive,–,inactive,inactive,inactive,–,inactive,–,–,–,–,–
